Assay results reported in PubChem BioAssay (Tox21).
Inconclusive results are not listed. A call without a number means that no potency is given here. The source made the active and inactive calls. Calls come from the whole dose curve; as a rule, active = well fitted cell-killing curve with a large enough effect in the repeat runs; inconclusive = weak or mixed curves, or effect the other way; inactive = no such curve, though single readings can be large or run the other way.

experiment: qHTS assay to identify small molecule agonists of the vitamin D receptor (VDR) signaling pathway - cell viability counter screen (AID 743224); conditions: VDR-bla HEK293T viability, CellTiter-Glo luminescence, 16 h; series mostly up to 62.6 µM; note: nearly all actives have a fitted effect of over 50% in size
Description: U.S. Tox21 Program National Center for Advancing Translational Sciences [NCATS] NIH Chemical Genomics Center [NCGC] U.S. Environmental Protection Agency [EPA] National Institutes of Environmental Health Sciences [NIEHS] National Toxicology Program [NTP] U.S. Food and Drug Administration [FDA] Tox21 Assay Overview: The vitamin D receptor (VDR), a member of nuclear hormone receptor superfamily, plays a critical role in calcium homeostasis and bone metabolism. It is also involved in cell differentiation and growth, and thrombogenicity. […] The cytotoxicity of the Tox21 compound library against the VDR-bla cell line was tested in parallel by measuring the cell viability using CellTiter-Glo assay (Promega, Madison, WI) in the same wells.
Tox21 Assay Protocol Summary: VDR-bla cells were dispensed at 2,000 cells/6 uL/well into black wall/clear-bottom 1536-well plates using a Multidrop Combi (Thermo Fisher Scientific, Waltham, MA) dispenser. After the assay plates were incubated at a 37C and 5% CO2 for 4 h, 23 nL of compounds dissolved in DMSO, positive controls or DMSO only was transferred to the assay plate by a Pintool station (Kalypsys, San Diego, CA). The plates were incubated at 37C and 5% CO2 for 16 h. After 1 uL of LiveBLAzerTM B/G FRET substrate was added using a Bioraptr Flying Reagent Dispenser (FRD) workstation (Beckman Coulter, Indianapolis, IN, USA), the plates were incubated at room temperature for 2 h, and fluorescence intensity was measured by an Envision plate reader (PerkinElmer, Shelton, CT). For cell viability readout that measures cytotoxicity, 3 ul/well of CellTiter-Glo reagent was added into the assay plates using a FRD. After 30 min incubation at room temperature, the luminescence intensity in the plates was measured using a ViewLux (PerkinElmer) plate reader.

Row | Structure (SMILES) | Potency
1 | CC[C@H](C)C(=O)O[C@H]1C[C@@H](C)C=C2C=C[C@H](C)[C@H](CC[C@@H]3C[C@@H](O)CC(=O)O3)[C@H]21 | inactive
2 | Cc1cccnc1 | inactive
3 | CCOC(=O)NNc1nncc2ccccc12 | inactive
4 | C/C=C1/CC2C=CC1C2 (stereo not given) | inactive
5 | CCCCCCCC(=O)OC | inactive
6 | CCCCC(CC)COC(=O)CS (stereo not given) | inactive
7 | CCCSc1ccc2nc(NC(=O)OC)[nH]c2c1 | inactive
8 | CCCCCCCCCC | inactive
9 | COc1cc(Cc2cnc(N)nc2N)cc(OC)c1OC | inactive
10 | CC(c1cc2ccccc2s1)N(O)C(N)=O (stereo not given) | inactive
11 | C[C@H]1C[C@@H]2[C@H]([C@@H](O)C[C@@]3(C)[C@H]2CC[C@]3(O)C(=O)CO)[C@@]2(C)C=CC(=O)C=C12 | inactive
12 | CCCCCCOCCO | inactive
13 | O=C=NCCCCCCN=C=O | inactive
14 | C=C(C)C(=O)Nc1ccc(Cl)c(Cl)c1 | inactive
15 | C=CCNC(N)=S | inactive
16 | Cc1cc(C)c(C)cc1C | inactive
17 | CC(=O)Nc1ccccc1 | inactive
18 | CC1=CCC2CC1C2(C)C (stereo not given) | inactive
19 | O=C(O)c1ccccc1C(c1ccc(O)cc1)c1ccc(O)cc1 | inactive
20 | O=S(=O)(O)c1ccc2ccccc2c1 | inactive

Row | Structure (SMILES) | Potency
21 | c1ccc2scnc2c1 | inactive
22 | CCc1cccc(C)c1N | inactive
23 | O=C(O)c1cc(O)c(O)c(O)c1 | inactive
24 | O=C(O)c1cc(=O)c2c(OCC(O)COc3cccc4oc(C(=O)O)cc(=O)c34)cccc2o1 | inactive
25 | CC1CCC2CC1C2(C)C (stereo not given) | inactive
26 | CCCCCC1=CCCC1=O | inactive
27 | C=CCOC(=O)c1ccccc1C(=O)OCC=C | inactive
28 | CCCCC(CC)COC(=O)C(C#N)=C(c1ccccc1)c1ccccc1 (stereo not given) | inactive
29 | CC1=C(C)S(=O)(=O)CCS1(=O)=O | inactive
30 | CC(=O)c1ccccc1 | inactive
31 | C#CCN(C)Cc1ccccc1 | inactive
32 | CCN(CC)CCCC(C)Nc1ccnc2cc(Cl)ccc12 (stereo not given) | inactive
33 | O=C(O)CC(C(=O)O)C(CC(=O)O)C(=O)O (stereo not given) | inactive
34 | OCCOCCN1CCN(C2=Nc3ccccc3Sc3ccccc32)CC1 | inactive
35 | O=S1(=O)CC=CC1 | inactive
36 | CCCCCC(N)=O | inactive
37 | CN(C)CCCN | inactive
38 | CCCCCCCCCCCCc1ccccc1 | inactive
39 | CC(C)(C)[C@@H](O)[C@@H](Cc1ccc(Cl)cc1)n1cncn1 | inactive
40 | O=C(Oc1ccccc1)c1ccccc1 | inactive
